Results as given in PubChem BioAssay (EPA / NIEHS).
Values joined by “and” are separate entries in the source; they are usually repeats but may differ in a detail not shown here. Equal entries are not always repeated. Some structures have more than one record in an assay (separate samples or runs), and their calls can disagree. Active and inactive are the calls of the source. Rule for the calls: active = hit-call score of the fitted dose curve at least 0.9, where 1 is the maximum; inactive = score below 0.9.

How the values were obtained:
[1] = molecular target: Bile acid receptor (Homo sapiens) (UniProt Q96RI1); assay: ATG_IR1_CIS: Attagene CIS-FACTORIAL HepG2 Assay for human Nuclear Receptor Subfamily 1 Group H Member 4 (NR1H4), IR1 submotif (AID 2282946); details: IR1 reporter transcription, actives raise or lower the signal
Bile acid receptor (Homo sapiens), sequence (Q96RI1 whole entry, looked up, the tested form may be a part): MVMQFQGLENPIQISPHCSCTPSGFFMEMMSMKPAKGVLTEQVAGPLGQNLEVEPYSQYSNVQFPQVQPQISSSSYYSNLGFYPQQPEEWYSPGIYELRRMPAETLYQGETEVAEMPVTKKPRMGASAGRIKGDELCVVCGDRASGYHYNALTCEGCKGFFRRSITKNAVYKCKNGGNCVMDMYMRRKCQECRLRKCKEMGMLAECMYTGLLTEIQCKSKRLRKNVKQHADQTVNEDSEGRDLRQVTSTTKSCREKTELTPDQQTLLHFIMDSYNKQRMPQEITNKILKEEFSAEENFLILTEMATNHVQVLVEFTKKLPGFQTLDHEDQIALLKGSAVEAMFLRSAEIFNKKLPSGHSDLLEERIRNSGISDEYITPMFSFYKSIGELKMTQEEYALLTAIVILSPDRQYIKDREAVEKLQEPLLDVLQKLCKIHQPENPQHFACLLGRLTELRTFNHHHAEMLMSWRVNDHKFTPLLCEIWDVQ
In short: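 Cells (human HepG2) carry transiently transfected cis-promoter reporter transcription units. Compounds are incubated 24 h, total RNA is reverse-transcribed and amplified, and labelled fragments are resolved by capillary electrophoresis. Curves use DMSO as baseline.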

[2] = ATG_GRE_CIS: Attagene CIS-FACTORIAL HepG2 Assay for human Glucocorticoid Response Elements (GRE) (AID 2282947); details: HepG2 GRE cis-reporter, Attagene multiplex mRNA; actives raise or lower the signal
In short: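 Transient MRTU transfection of human HepG2 liver cells; cis-regulated reporters report endogenous factors. 24 h dosing → RNA isolation → RT-PCR → 6-FAM primer extension → HpaI cut → CE fragment analysis. Bidirectional fit, DMSO negative control.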

[3] = ATG_ISRE_CIS: Attagene CIS-FACTORIAL HepG2 Assay for human Interferon Regulatory Factor 1 (IRF1) binding to an Interferon-Stimulated Response Element (ISRE) (AID 2282948); details: HepG2 ISRE cis-reporter (Attagene), mRNA transcription readout; actives raise or lower the signal
In short: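 Transiently transfected HepG2 cells carrying cis-element reporter units, dosed 24 hours. Reporter mRNA quantified by RT-PCR, fluorescent primer extension, HpaI digestion and capillary electrophoresis. Bidirectional fitting relative to DMSO.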

[4] = ATG_M_32_CIS: Attagene CIS-FACTORIAL HepG2 Assay for M32 Transcription Factor (Internal Marker) (AID 2282949); details: HepG2 Attagene cis-factorial M32 reporter, mRNA; actives raise or lower the signal;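 note: background control marker of the multiplexed CIS panel rather than a real target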
In short: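 Fluorescent capillary electrophoresis peaks of HpaI-digested, FAM-labelled RT-PCR reporter products give the signal. Source: transiently transfected human liver HepG2 cells, 24 h after chemical dosing; bidirectional fitting against DMSO.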

[5] = ATG_M_06_CIS: Attagene CIS-FACTORIAL HepG2 Assay for M06 Transcription Factor (Internal Marker) (AID 2282950); details: HepG2 Attagene CIS-FACTORIAL M06 internal marker reporter; actives raise or lower the signal
In short: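 Internal background marker within multiplexed cis-reporter HepG2 system. Cells transiently transfected, dosed 24 h; reporter mRNA measured by RT-PCR, HpaI digestion and capillary electrophoresis. Bidirectional fit relative to DMSO.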

[6] = molecular target: Hypoxia-inducible factor 1-alpha (Homo sapiens) (UniProt Q16665); assay: ATG_HIF1a_CIS: Attagene CIS-FACTORIAL HepG2 Assay for human Hypoxia Inducible Factor 1 (HIF1A) (AID 2282951); details: HepG2 Attagene cis-factorial HIF1a reporter transcription; actives raise or lower the signal
Hypoxia-inducible factor 1-alpha (Homo sapiens), sequence (Q16665 whole entry, looked up): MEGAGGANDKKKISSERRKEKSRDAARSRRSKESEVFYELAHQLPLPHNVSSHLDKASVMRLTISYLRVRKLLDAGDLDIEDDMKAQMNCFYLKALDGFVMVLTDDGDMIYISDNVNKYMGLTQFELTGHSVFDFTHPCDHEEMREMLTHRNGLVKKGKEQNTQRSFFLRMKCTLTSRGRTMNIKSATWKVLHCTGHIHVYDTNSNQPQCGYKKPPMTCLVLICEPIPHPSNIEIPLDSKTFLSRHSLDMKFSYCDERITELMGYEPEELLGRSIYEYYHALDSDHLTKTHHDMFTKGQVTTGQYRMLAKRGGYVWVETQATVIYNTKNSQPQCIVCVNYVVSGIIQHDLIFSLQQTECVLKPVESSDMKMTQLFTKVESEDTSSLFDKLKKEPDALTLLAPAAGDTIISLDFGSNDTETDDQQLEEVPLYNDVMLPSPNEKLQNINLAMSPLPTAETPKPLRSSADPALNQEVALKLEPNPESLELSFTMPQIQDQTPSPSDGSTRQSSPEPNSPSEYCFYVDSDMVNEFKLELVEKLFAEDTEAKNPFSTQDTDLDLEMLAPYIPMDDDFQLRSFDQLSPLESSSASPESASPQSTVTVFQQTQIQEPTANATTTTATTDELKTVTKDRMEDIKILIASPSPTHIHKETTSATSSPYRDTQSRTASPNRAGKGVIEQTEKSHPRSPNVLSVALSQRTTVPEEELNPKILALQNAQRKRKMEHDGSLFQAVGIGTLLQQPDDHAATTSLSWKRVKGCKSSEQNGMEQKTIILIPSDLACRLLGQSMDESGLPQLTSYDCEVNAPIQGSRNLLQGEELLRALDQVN
In short: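 In this multiplexed cell assay, HepG2 cells bearing transfected cis reporters are dosed for 24 h and reporter mRNA is read by RT-PCR plus capillary electrophoresis; signal increases and decreases are both scored against DMSO.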

[7] = molecular target: Hepatocyte nuclear factor 6 (Homo sapiens) (UniProt Q9UBC0); assay: ATG_HNF6_CIS: Attagene CIS-FACTORIAL HepG2 Assay for human Hepatocyte Nuclear Factor 6 (HNF6) (AID 2282952); details: HepG2 Attagene cis-factorial HNF6 reporter transcription; actives raise or lower the signal
Hepatocyte nuclear factor 6 (Homo sapiens), sequence (Q9UBC0 whole entry, looked up): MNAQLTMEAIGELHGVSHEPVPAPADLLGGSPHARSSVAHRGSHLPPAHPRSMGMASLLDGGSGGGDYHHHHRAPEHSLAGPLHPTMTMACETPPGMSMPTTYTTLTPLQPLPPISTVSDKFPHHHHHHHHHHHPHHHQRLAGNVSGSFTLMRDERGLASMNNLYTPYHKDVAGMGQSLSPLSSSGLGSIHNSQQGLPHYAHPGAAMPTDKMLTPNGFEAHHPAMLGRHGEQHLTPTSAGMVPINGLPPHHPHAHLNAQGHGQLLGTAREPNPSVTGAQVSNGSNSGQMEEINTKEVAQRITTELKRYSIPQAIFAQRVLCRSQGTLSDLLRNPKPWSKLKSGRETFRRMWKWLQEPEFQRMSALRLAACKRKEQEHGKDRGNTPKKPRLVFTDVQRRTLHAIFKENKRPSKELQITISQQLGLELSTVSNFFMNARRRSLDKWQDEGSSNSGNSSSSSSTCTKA
In short: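 Cells are HepG2 carrying transiently transfected cis-promoter reporter units. Treatment lasts 24 h, after which reporter transcripts are reverse-transcribed, amplified, FAM-labelled and sized by capillary electrophoresis. DMSO serves as baseline.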

[8] = molecular target: Heat shock factor protein 1 (Homo sapiens) (UniProt Q00613); assay: ATG_HSE_CIS: Attagene CIS-FACTORIAL HepG2 Assay for human Heat Shock Transcription Factor 1 (HSE) (AID 2282953); details: HepG2 HSE cis-reporter, Attagene RNA transcription; actives raise or lower the signal
Heat shock factor protein 1 (Homo sapiens), sequence (Q00613 whole entry, looked up): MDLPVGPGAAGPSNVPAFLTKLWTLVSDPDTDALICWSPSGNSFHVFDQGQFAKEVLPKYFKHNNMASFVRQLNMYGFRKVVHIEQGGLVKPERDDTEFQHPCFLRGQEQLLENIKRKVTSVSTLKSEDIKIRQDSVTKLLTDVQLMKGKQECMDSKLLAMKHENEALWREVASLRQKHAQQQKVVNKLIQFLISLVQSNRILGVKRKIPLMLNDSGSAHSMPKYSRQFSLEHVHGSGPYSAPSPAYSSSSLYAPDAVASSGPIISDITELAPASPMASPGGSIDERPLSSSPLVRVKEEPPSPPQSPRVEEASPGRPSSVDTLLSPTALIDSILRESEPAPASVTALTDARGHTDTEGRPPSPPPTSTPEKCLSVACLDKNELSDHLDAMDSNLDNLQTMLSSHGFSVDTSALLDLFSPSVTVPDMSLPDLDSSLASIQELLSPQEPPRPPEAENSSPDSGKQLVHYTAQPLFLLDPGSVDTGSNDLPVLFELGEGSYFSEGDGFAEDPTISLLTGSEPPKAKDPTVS
In short: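 HepG2 cells transfected with cis-promoter reporter units sensing endogenous transcription factor activity; reporter mRNA quantified 24 h post-dose by RT-PCR and capillary electrophoresis of 6-FAM-labelled products. Bidirectional fitting against DMSO.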

[9] = ATG_MRE_CIS: Attagene CIS-FACTORIAL HepG2 Assay for human Metal Responsive Element (MRE) (AID 2282954); details: HepG2 MRE cis-reporter transcription, Attagene multiplex; actives raise or lower the signal
In short: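 Transient MRTU transfection of HepG2 (FuGene 6); 24 h dosing; total RNA → oligo(dT) RT, PCR, 6-FAM primer extension, HpaI cut, CE. Bidirectional fit vs DMSO.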

[10] = molecular target: Paired box protein Pax-6 (Homo sapiens) (UniProt P26367); assay: ATG_Pax6_CIS: Attagene CIS-FACTORIAL HepG2 Assay for human Paired Box 6 (PAX6) (AID 2282956); details: HepG2 CIS-FACTORIAL PAX6 reporter transcription, RNA readout; actives raise or lower the signal
Paired box protein Pax-6 (Homo sapiens), sequence (P26367 whole entry, looked up): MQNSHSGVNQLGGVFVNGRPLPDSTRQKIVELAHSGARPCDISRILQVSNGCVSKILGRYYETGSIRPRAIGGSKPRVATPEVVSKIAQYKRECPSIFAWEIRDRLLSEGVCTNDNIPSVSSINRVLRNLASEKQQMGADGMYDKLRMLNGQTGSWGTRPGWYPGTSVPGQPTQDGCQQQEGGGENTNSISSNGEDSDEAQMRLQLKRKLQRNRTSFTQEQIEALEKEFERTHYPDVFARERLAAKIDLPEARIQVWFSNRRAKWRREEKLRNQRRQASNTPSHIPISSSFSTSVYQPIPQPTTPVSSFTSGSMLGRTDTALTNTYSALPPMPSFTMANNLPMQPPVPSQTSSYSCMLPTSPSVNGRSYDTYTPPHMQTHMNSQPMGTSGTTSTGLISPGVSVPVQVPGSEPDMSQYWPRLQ
In short: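 HepG2 cells transiently transfected with cis-promoter-driven multiplexed reporter units sensing endogenous transcription factor activity; 24 h chemical exposure. Reporter mRNA quantified by RT-PCR, 6-FAM labelling, HpaI digestion and capillary electrophoresis; bidirectional fit versus DMSO baseline.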

[11] = ATG_PXRE_CIS: Attagene CIS-FACTORIAL HepG2 Assay for human Pregnane X Receptor Element (PXRE) (AID 2282957); details: HepG2 Attagene CIS-FACTORIAL PXRE reporter, mRNA; actives raise or lower the signal
In short: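 Multiplexed cis-reporter assay in transiently transfected human HepG2 cells; 24 h chemical exposure. Reporter transcripts quantified by RT-PCR with fluorescent labeling and capillary electrophoresis.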

[12] = ATG_PPRE_CIS: Attagene CIS-FACTORIAL HepG2 Assay for human Peroxisome Proliferator-activated Response Element (PPRE) (AID 2282958); details: HepG2 PPRE cis-element reporter, Attagene transcription factor profiling; actives raise or lower the signal
In short: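 Multiplexed reporter transcription units under cis-regulatory promoters were transfected into HepG2 cells to capture endogenous factor activity. A 24 h incubation preceded RNA isolation and fluorescent RT-PCR fragment analysis.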

[13] = ATG_RORE_CIS: Attagene CIS-FACTORIAL HepG2 Assay for human RAR-related Orphan Receptor Element (RORE) (AID 2282959); details: HepG2 Attagene cis-factorial RORE reporter, mRNA; actives raise or lower the signal
In short: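 Fluorescence intensity of reporter-specific cDNA fragments, separated by capillary electrophoresis, gives the signal. Source: HepG2 liver cells transiently transfected with cis-element reporters and exposed 24 h; DMSO-normalized bidirectional fit.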

[14] = ATG_Sox_CIS: Attagene CIS-FACTORIAL HepG2 Assay for human SRY-box transcription factor (SOX) (AID 2282960); details: HepG2 Attagene cis-factorial SOX reporter, mRNA; actives raise or lower the signal
In short: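 After 24 h of chemical treatment, transfected HepG2 reporter cells are lysed for total RNA. Transcript levels come from RT-PCR with labelled primer extension and capillary electrophoresis, analysed bidirectionally versus DMSO.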

[15] = molecular target: Transcription factor Sp1 (Homo sapiens) (UniProt P08047); assay: ATG_Sp1_CIS: Attagene CIS-FACTORIAL HepG2 Assay for human Specificity Protein 1 (Sp1) (AID 2282961); details: HepG2 Sp1 cis-reporter transcription, actives raise or lower the signal
Transcription factor Sp1 (Homo sapiens), sequence (P08047 whole entry, looked up): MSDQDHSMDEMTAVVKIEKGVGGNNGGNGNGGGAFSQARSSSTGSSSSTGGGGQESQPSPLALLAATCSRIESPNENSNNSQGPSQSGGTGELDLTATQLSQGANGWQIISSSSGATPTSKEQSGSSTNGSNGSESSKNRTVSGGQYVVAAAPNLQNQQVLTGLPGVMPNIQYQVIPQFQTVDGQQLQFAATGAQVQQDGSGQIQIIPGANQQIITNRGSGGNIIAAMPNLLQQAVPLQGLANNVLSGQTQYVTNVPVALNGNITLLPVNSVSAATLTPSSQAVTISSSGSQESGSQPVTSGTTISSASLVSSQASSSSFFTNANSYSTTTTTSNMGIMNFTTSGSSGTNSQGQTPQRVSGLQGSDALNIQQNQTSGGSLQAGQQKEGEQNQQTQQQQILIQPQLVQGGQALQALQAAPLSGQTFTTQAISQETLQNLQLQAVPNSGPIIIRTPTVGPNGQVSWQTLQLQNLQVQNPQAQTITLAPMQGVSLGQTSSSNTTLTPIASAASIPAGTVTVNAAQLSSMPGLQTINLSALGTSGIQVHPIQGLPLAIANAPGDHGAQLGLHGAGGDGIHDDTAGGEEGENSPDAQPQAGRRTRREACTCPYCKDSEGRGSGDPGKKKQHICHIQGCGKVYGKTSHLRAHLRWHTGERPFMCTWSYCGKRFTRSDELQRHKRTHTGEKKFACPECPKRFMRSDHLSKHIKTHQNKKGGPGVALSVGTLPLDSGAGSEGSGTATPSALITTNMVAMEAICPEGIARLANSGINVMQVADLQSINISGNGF
In short: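 Sp1-driven reporter mRNA, read as capillary electrophoresis fluorescence after RT-PCR, in transiently transfected HepG2 cells dosed for 24 h; signal change in either direction relative to DMSO.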

[16] = ATG_SREBP_CIS: Attagene CIS-FACTORIAL HepG2 Assay for human Sterol Regulatory Element Binding (SREBP) (AID 2282962); details: HepG2 Attagene cis-factorial SREBP reporter, mRNA; actives raise or lower the signal
In short: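 HepG2 cells transiently transfected with multiplexed cis-promoter reporter units sensing endogenous transcription factors; reporter mRNA measured 24 h after dosing by RT-PCR, 6-FAM labeling, HpaI digestion and capillary electrophoresis. Bidirectional fit versus DMSO.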

[17] = molecular target: Signal transducer and activator of transcription 3 (Homo sapiens) (UniProt P40763); assay: ATG_STAT3_CIS: Attagene CIS-FACTORIAL HepG2 Assay for human Signal Transducer and Activator of Transcription 3 (STAT3) (AID 2282963); details: HepG2, Attagene cis-factorial STAT3 reporter transcription; actives raise or lower the signal
Signal transducer and activator of transcription 3 (Homo sapiens), sequence (P40763 whole entry, looked up): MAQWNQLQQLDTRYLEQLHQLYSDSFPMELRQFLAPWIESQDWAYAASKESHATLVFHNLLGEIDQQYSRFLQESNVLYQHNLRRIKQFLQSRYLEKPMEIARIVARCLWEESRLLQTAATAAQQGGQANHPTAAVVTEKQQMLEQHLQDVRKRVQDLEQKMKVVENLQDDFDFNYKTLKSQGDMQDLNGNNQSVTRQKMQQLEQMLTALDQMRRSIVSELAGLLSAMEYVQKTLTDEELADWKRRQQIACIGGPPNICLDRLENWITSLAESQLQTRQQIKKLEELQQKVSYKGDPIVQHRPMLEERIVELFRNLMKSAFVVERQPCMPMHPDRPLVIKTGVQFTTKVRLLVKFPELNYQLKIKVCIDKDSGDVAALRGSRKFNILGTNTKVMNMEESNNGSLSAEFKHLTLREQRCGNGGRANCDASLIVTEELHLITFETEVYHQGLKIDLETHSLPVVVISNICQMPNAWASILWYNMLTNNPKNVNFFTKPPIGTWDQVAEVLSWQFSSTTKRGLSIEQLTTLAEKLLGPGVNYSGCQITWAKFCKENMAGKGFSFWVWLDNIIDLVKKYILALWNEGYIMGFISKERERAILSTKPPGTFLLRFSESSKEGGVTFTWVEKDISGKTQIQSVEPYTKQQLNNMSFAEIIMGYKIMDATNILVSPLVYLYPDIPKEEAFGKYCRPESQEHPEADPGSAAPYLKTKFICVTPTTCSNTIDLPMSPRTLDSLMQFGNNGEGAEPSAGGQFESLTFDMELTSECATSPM
In short: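 Endogenous STAT3-responsive cis-element activity was read in transiently transfected HepG2 cells after 24 h treatment. Reporter transcripts were quantified via RT-PCR and capillary electrophoresis, with DMSO as negative control and bidirectional curve fitting.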

[18] = ATG_TA_CIS: Attagene CIS-FACTORIAL HepG2 Assay for human TA Basal Promoter (AID 2282964); details: HepG2 Attagene CIS-factorial TA basal promoter reporter; actives raise or lower the signal
In short: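 HepG2 cells transiently transfected with multiple reporter units under cis promoter elements, reporting endogenous transcription factor activity; this endpoint tracks the TA basal promoter as background control. Reporter mRNA after 24 h dosing measured by RT-PCR/capillary electrophoresis; bidirectional fits versus DMSO.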

[19] = ATG_TCF_b_cat_CIS: Attagene CIS-FACTORIAL HepG2 Assay for human T-Cell-Factor with beta-catenin (TCF/b-cat) (AID 2282965); details: HepG2 TCF/beta-catenin cis-reporter transcription, actives raise or lower the signal
In short: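 Measured: reporter mRNA in HepG2 transiently transfected with cis-promoter reporter units, 24 h after chemical addition. Fitting was bidirectional, DMSO as negative control.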

[20] = ATG_PBREM_CIS: Attagene CIS-FACTORIAL HepG2 Assay for human Phenobarbital-responsive Enhancer Module (PBREM) (AID 2282955); details: HepG2 PBREM cis-reporter, Attagene multiplexed transcription; actives raise or lower the signal
In short: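 After a 24 h incubation with test chemical, transfected HepG2 cells yield total RNA; reporter-specific RT-PCR products are fluorescently labelled, HpaI-digested and resolved by capillary electrophoresis against ROX size standards.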

Measured: AC50

OC12N=C(c3ccccc3)SC1Cc1cc(Cl)ccc12 (stereo unspecified)
active: [11] 4.27 µM | [12] 0.0507 µM
not listed: [20]
inactive: all other assays above

CC(C)(C)c1cc(/C=C2\SC(N)=NC2=O)cc(C(C)(C)C)c1O
active: [1] 8.2 µM | [3] 11 µM | [8] 20 µM | [9] 15 µM | [10] 14.5 µM | [11] 1.2 µM | [16] 18.2 µM | [19] 16.3 µM
not listed: [12] | [20]
inactive: all other assays above

CCCCCc1ccc(N)cc1
active: [6] 2.57 µM | [9] 46 µM | [11] 72.9 µM and 27.4 µM and 21.2 µM | [19] 8.92 µM and 6.2 µM and 19.5 µM
inactive: [3] | [4] | [5] | [6] | [7] | [8] | [9] | [20] | [10] | [11] | [12] | [13] | [14] | [16] | [17] | [18] | [19]

Cc1cn([C@H]2C[C@H](N=[N+]=[N-])[C@@H](CO)O2)c(=O)[nH]c1=O
not listed: [6] | [15] | [20]
inactive: all other assays above

C[C@]12CC[C@@H]3c4ccc(O)cc4CC[C@H]3[C@@H]1CC[C@H]2O
active: [9] 24.8 µM | [11] 7.87 µM and 6.41 µM and 4.84 µM | [16] 27.6 µM | [19] 27.3 µM
inactive: [2] | [3] | [4] | [5] | [7] | [8] | [9] | [20] | [10] | [11] | [12] | [13] | [14] | [16] | [17] | [18] | [19]
